# Compound activity deposited in PubChem BioAssay by National Center for Advancing Translational Sciences (NCATS).
# Shown are actives, neighbours in structure and some others; about 8.1% of the full set was active somewhere.
# ELG1 repair inh: blocks ELG1-dependent DNA repair in HEK293T cells; HEK293T ELG1-luciferase reporter, luminescence, 16 h; DNA damage induced by 5-fluorouridine; Potency, µM (titrated, usually from 46.1 µM), hits mostly inhibitors; 2.3% of 330,000 active; also: nearly all actives have a fitted effect of over 55% in size
#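 Quantitative HTS, concentration-response format. 2,000 cells/well co-treated with 5-fluorouridine and compound, 16 hr in 5% CO2 at 37 °C; ONE-Glo luminescence read after 30 min.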
# SW480 rereplic: inducers of DNA re-replication in SW480 colon cancer cells; Potency, µM (titrated, usually from 46.1 µM), most hits filed as activators; SW480 DNA re-replication, Hoechst DNA content imaging, 48 h; 1.8% of 340,000 active; also: nearly all actives have a fitted effect of over 55% in size
#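 DNA re-replication was detected as more nuclei of elevated Hoechst intensity after 48 hr exposure to compound (23 nL pinned per well of 250 cells).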
# MCF10A rerep: inducers of DNA re-replication in MCF 10A breast cells; MCF 10A DNA re-replication, Hoechst nuclear intensity, 48 h; 2.9% of 350,000 active; Potency, µM (series often up to 46.1 µM), hits mostly activators; also: nearly all actives have a fitted effect of over 50% in size
# KB-3-1 cytotox: kills parental KB-3-1 adenocarcinoma cells. KB-3-1 viability, CellTiter-Glo ATP luminescence, 72 h. Potency, µM (series often up to 46.1 µM), most hits filed as cytotoxic. 1.4% of 400,000 active. AID 1347075; also: nearly all actives have a fitted effect of over 60% in size
#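 Multi-concentration cytotoxicity screen in KB-3-1 cells grown in DMEM lacking phenol red with 10% FBS. After 72 h at 37 °C with compound, ATP-dependent luminescence was recorded.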
# KB-V1 MDR tox: KB-V1 MDR subline cytotoxicity; 3.4% of 400,000 active; KB-V1 MDR cells viability, CellTiter-Glo, 72 h; Potency, µM (titrated, usually from 46.1 µM), usual class: cytotoxic; also: nearly all actives have a fitted effect of over 60% in size
#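 Potencies derive from concentration-effect curves fitted to normalized luminescence (CellTiter-Glo) of KB-V1 cells treated for 72 h at 37 degrees C in phenol-red-free DMEM containing 10% FBS.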
# Numbers stand for hits; – = inactive; ? = inconclusive; · = not tested or not shown; ! = not active in a repeat; [ ] = remark or other dose. Calls follow the shape of the dose curve; as a rule, active = well fitted curve in the direction sought with a large enough effect; inconclusive = small, poorly fitted or top-dose-only effect, or another doubt; inactive = no such curve, though single readings can be large; an effect the other way counts as inactive or inconclusive.
SMILES,ELG1 repair inh,SW480 rereplic,MCF10A rerep,KB-3-1 cytotox,KB-V1 MDR tox
Cc1c(C(=O)Nc2ccncc2)sc2nc(-c3ccccc3)cn12,13µM,–,?,–,–
COc1cc(C(=O)NCCc2ccc(S(N)(=O)=O)cc2)ccc1OCc1c(C)noc1C,–,–,–,–,–
Cc1cc(NS(=O)(=O)c2ccc(NC(=O)COc3ccc(Br)cc3)cc2)nc(C)n1,–,?,18.4µM,?,?
Cc1cccc(C(=O)Nc2c(C(=O)N(C)C)cnn2-c2ccccc2)c1,–,–,–,–,?
CCOc1ccc(S(=O)(=O)N2CCN(c3ccccc3F)CC2)c2cccnc12,–,16µM,–,–,?
Cc1ccc(C)c(NC2=NC3(CCCCC3)N=C(N)N2)c1,–,–,–,18.4µM,–
CCc1nc2sc3ccccc3c(=O)c2c(=O)n1CCOC,–,–,–,–,–
O=C(NCCN1CCOCC1)c1ccccc1N1C(=O)[C@@H]2Cc3c([nH]c4ccccc34)C(c3ccc(F)cc3)N2C1=O (stereo not given in full),5.17µM,–,–,–,?
COc1ccc(Br)cc1CSC(=N)N,–,–,–,–,–
CN1C=C/C(=C\c2cc[n+](C)c3ccccc23)c2ccccc21,?,–,0.581µM,–,–
Cc1ccn2c(Nc3ccccc3)c(-c3c[nH]c4ccccc34)nc2c1,·,·,·,–,–
CN(C)S(=O)(=O)c1cccc(NC(=O)c2ccc(NS(=O)(=O)c3cccs3)cc2)c1,–,–,–,–,–
CC(=O)Nc1ccc(S(=O)(=O)Nc2nc3ccccc3nc2Nc2ccc(N)cc2)cc1,–,–,–,–,–
FC1(F)Oc2ccc(-c3ccc4ncnc(NCc5cccs5)c4c3)cc2O1,·,·,·,?,–
CC[C@@H]1C=C(C)C[C@H](C)C[C@H](OC)[C@H]2O[C@@](O)(C(=O)C(=O)N3CCCC[C@H]3C(=O)O[C@H](/C(C)=C/[C@@H]3CC[C@@H](O)[C@H](OC)C3)[C@H](C)[C@@H](O)CC1=O)[C@H](C)C[C@@H]2OC,8.2µM,?,?,·,·
FC(F)(F)C(F)(F)C(F)(F)C(F)(F)C(F)(F)C(F)(F)C(F)(F)C(F)(F)Br,·,–,–,·,·
COc1ccc(CNS(=O)(=O)c2ccc(N3CCCCS3(=O)=O)cc2)cc1,·,·,·,16µM,?
Cc1ccc(N(CC(=O)NC2CCCCC2)C(=O)CNC(=O)c2ccco2)c(C)c1,–,–,–,–,–
COc1cccc(-c2cc(NC=O)c3ncc(-c4ccc(C(C)=O)cc4)n3c2)c1,·,·,·,5.17µM,18.4µM
COc1ccc(NC(=O)c2ccc(NC(=O)CCS(=O)(=O)c3cccs3)cc2)cc1Cl,·,·,·,–,–
O=S(=O)(NCCN1CCOCC1)c1ccc2ccccc2c1,–,?,–,–,–
O=S(=O)(Nc1nc2ccccc2nc1N1CCN(c2ccccc2)CC1)c1ccc(F)cc1,–,–,–,?,5.2µM
Cc1onc(-c2c(F)cccc2Cl)c1C(=O)NCCc1ccncc1,–,–,–,–,–
Cc1noc(C)c1COc1cccc(C(=O)Nc2ccc(Br)cc2F)c1,?,15µM,5.8µM,6.5µM,2.9µM
CCOC(=O)c1cnc2c(C)cccc2c1NCCc1ccc(OC)c(OC)c1,23.1µM,–,–,?,?
SMILES,ELG1 repair inh,SW480 rereplic,MCF10A rerep,KB-3-1 cytotox,KB-V1 MDR tox
Cc1cccc2sc(NNC(=O)c3ccc(S(=O)(=O)N4CCc5ccccc5C4)cc3)nc12,–,4.11µM,?,5.8µM,–
O=C(Nc1ccc([N+](=O)[O-])cc1)Nc1ccc(OC(F)F)c(Cl)c1,?,18µM,?,5.8µM,4.6µM
COc1ccc(-n2nc(C(=O)NCC(=O)N3CCN(c4ccccc4OC)CC3)c3ccccc3c2=O)cc1OC,16.4µM,–,–,–,?
Cc1ncc(CO)c(/C=N/NC(=O)c2cc3c(s2)CCCC3)c1O,3.3µM,–,?,?,?
NC(=S)NN=C1c2ccccc2-c2c(F)c(F)c(F)c(F)c21,·,15µM,6.5µM,?,?
NC(c1csc(NC(=O)c2cccc(OC(F)(F)F)c2)n1)c1ccccc1Cl (stereo not given),·,·,·,?,–
O=C(/C=C/c1ccc(Cl)cc1Cl)N1CCN(c2ccc([N+](=O)[O-])c(N3CCOCC3)c2)CC1,–,–,–,–,?
COc1ccc2nc(-c3ccc(F)cc3)sc2c1,·,?,–,–,–
